PubChem BioAssay (Tox21)
Values joined by “and” are separate entries in the source; they are usually repeats but may differ in a detail not shown here. Equal entries are not always repeated. Inconclusive results are not listed. Some compounds were tested as several samples or in several runs, with calls that do not always agree. Active and inactive are the calls of the source. Unless noted, the call rests on the fitted dose curve; in most records, active means well fitted curve in the direction sought with a large enough effect in the repeat runs; inconclusive means weak or mixed curves; inactive means no such curve, though single readings can be large; an effect the other way counts as inactive or inconclusive.

Assays:
[1] = qHTS assay to identify small molecule antagonists of the constitutive androstane receptor (CAR) signaling pathway - cell viability counter screen (AID 1224837); further: nearly all actives have a fitted effect of over 45% in size
Procedure, shortened: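 Fluorescence from CellTiter-Fluor served as the viability signal. Human hepatoma HepG2 cells stably bearing hCAR and CYP2B6-2.2kb received compound plus CITCO (50 nM final) for 23 hr.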

[2] = target: Nuclear receptor subfamily 1 group I member 3 (Homo sapiens) (UniProt Q14994); experiment: qHTS assay to identify small molecule antagonists of the constitutive androstane receptor (CAR) signaling pathway (AID 1224838);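 further: HepG2 cells stably expressing hCAR with CYP2B6 luciferase reporter stimulated by CITCO; nearly all actives have a fitted effect of over 40% in size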; further: potency means the concentration at half of the fitted maximal effect
Chain of Nuclear receptor subfamily 1 group I member 3 (Homo sapiens) (Q14994 whole entry, looked up): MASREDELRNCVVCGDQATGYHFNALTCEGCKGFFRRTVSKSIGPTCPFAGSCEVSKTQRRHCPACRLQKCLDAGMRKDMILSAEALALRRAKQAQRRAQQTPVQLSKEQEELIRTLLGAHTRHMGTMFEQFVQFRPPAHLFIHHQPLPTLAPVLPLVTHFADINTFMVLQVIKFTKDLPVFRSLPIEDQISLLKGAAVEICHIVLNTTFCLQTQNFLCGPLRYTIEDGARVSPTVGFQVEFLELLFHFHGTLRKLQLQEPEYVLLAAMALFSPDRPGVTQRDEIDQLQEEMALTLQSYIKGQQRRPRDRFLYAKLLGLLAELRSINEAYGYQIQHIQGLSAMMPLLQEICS
Procedure, shortened: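 Quantitative HTS in double-stable HepG2-CYP2B6-hCAR cells. After 4 h plating, cells get compound (15 concentrations) and CITCO at 50 nM final, incubate 24 h at 37 C, then ONE-Glo luminescence is read.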

[3] = target: Nuclear receptor subfamily 1 group I member 3 (Homo sapiens) (UniProt Q14994); experiment: qHTS assay to identify small molecule agonists of the constitutive androstane receptor (CAR) signaling pathway (AID 1224839); further: nearly all actives have a fitted effect of over 15% in size; further: potency means the concentration at half of the fitted maximal effect;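 on activation: HepG2 cells stably carrying human CAR and a CYP2B6 luciferase reporter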
Procedure, shortened: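 In this screen, CAR-driven CYP2B6 promoter activity is measured by luminescence in HepG2-CYP2B6-hCAR cells after 24 h with test compounds and 0.75 uM PK11195 (final concentration).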

[4] = qHTS assay to identify small molecule antagonists of the estrogen related receptor signaling pathway with the pleiotropic PPARgamma coactivator (PGC) from Tox21 10K library - cell viability counter screen (AID 1224840; active means well fitted cell-killing curve with a large enough effect in the repeat runs, not every such curve was filed as active; further: nearly all actives have a fitted effect of over 40% in size; further: potency means the concentration at half of the fitted maximal effect)
Procedure, shortened: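 Compounds in DMSO, alongside positive and negative controls, were pinned onto PGC/ERR cells (2,000 per well). Exposure lasted 17.5 hours at 37 C, followed by a 30-minute CellTiter-Fluor incubation and fluorescence reading.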

[5] = target: Thyrotropin receptor (Homo sapiens) (UniProt P16473); experiment: qHTS assay to identify small molecule agonists of the thyroid stimulating hormone receptor (TSHR) signaling pathway (AID 1224843; calls by dose curve; further: nearly all actives have a fitted effect of over 45% in size)
Chain of Thyrotropin receptor (Homo sapiens) (P16473 whole entry, looked up): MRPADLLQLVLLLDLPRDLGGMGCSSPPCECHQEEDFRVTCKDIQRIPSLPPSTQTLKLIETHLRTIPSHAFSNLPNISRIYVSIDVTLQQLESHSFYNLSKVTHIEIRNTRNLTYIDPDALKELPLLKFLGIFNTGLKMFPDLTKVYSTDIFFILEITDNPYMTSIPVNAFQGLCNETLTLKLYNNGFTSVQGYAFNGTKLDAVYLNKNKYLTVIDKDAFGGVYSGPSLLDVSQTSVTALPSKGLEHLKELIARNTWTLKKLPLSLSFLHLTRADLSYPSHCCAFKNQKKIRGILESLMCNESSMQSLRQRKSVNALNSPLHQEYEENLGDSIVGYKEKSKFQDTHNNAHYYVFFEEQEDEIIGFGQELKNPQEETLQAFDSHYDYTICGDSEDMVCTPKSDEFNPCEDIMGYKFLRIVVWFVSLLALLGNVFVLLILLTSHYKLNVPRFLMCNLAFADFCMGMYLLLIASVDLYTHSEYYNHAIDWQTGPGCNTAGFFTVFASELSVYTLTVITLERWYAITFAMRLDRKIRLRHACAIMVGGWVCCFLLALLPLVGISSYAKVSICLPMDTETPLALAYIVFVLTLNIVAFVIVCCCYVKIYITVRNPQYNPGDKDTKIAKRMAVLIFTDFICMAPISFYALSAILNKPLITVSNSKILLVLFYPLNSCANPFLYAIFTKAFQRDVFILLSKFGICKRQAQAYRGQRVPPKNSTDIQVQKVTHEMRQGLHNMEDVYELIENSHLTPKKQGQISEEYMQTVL
Procedure, shortened: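 Steps: seed 800 TSHR-HEK293 cells per well; add test compound and hold 30 min at ambient temperature; dispense cAMP-d2 then anti-cAMP cryptate; incubate 1 h at ambient; measure fluorescence intensity.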

[6] = qHTS assay to identify small molecule agonists of the hypoxia (HIF-1) signaling pathway - cell viability counter screen (AID 1224844; calls by dose curve; further: nearly all actives have a fitted effect of over 50% in size; further: potency means the concentration at half of the fitted maximal effect)
Procedure, shortened: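 Luminescent ATP content (CellTiter-Glo, 30 min, room temperature) served as the viability measure in HRE-bla ME-180 cells exposed to compounds for 17 hrs in low-serum medium (0.5% dialyzed FBS).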

[7] = qHTS assay to identify small molecule agonists of the hypoxia (HIF-1) signaling pathway (AID 1224846; active means well fitted activation curve with a large enough effect in the signal ratio in the repeat runs, not every such curve was filed as active; the % refers to the signal ratio)
Procedure, shortened: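 Measured by blue/green FRET after loading CCF4-AM: beta-lactamase expressed from a hypoxia response element in ME-180 cells. Test agents were delivered in DMSO and left 17 hrs; cells had been plated 5 hrs earlier in low-serum (0.5% dialyzed FBS) medium.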

[8] = qHTS assay to identify small molecule agonists of H2AX - cell viability counter screen (AID 1224847; calls by dose curve; further: top concentration of the series differs between compounds; nearly all actives have a fitted effect of over 30% in size)
Procedure, shortened: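 Read-out: CellTiter-Glo luminescence, 30 min RT. Cells: wild-type CHO-K1, 1000/well, 10% FBS, plated overnight at 37C. Treatment: 15 concentrations, 3 hr, 37C, 0.76% DMSO.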

[9] = qHTS assay to identify small molecule agonists of the estrogen related receptor (ERR) signaling pathway from Tox21 library (AID 1224849; calls by dose curve; further: nearly all actives have a fitted effect of over 15% in size); conditions: ERR reporter cell line, ONE-Glo luciferase, 18 h; at 92.4 µM (top of the series)
Procedure, shortened: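 We plated ERR reporter cells, waited 6 h, added compounds in DMSO by pin tool and incubated them 18 h at 37 C. ONE-Glo was then added and luminescence read after 30 min.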

[10] = qHTS RealTime-Glo MT Cell Viability Assay in HEK293 cells - 32 hour (AID 1224868); further: nearly all actives have a fitted effect of over 50% in size; further: potency means the concentration at half of the fitted maximal effect
Procedure, shortened: (§1)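 Luminescence generated by NanoLuc from substrate produced by living HEK293 cells served as the viability signal. Each value reflects the reading at its stated time point during continuous 40 h compound exposure at 37 C.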

[11] = A CellTox Green Cytotoxicity Assay to monitor cytotoxicity in HEK293 cells - 0 hour (AID 1224869); further: nearly all actives have a fitted effect of over 50% in size
Procedure, shortened: (§2)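 Each value comes from one timepoint of a single continuous run in which HEK293 cells with CellTox Green were exposed to compound for up to 40 h at 37 C, dye fluorescence rising with cell death.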

[12] = qHTS RealTime-Glo MT Cell Viability Assay in HepG2 cells - 40 hour (AID 1224870); further: nearly all actives have a fitted effect of over 50% in size
Procedure, shortened: (§3)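 HepG2 cells (600/well) mixed with RealTime-Glo MT reagent, settled 5 h at 37 C/5% CO2 before compound addition. Nonlytic NanoLuc luminescence from viable-cell prosubstrate reduction read repeatedly during 40 h treatment at 37 C.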

[13] = A CellTox Green Cytotoxicity Assay to monitor cytotoxicity in HEK293 cells - 40 hour (AID 1224871); further: nearly all actives have a fitted effect of over 45% in size; further: potency means the concentration at half of the fitted maximal effect
Procedure, shortened: as §2

[14] = qHTS RealTime-Glo MT Cell Viability Assay in HEK293 cells - 16 hour (AID 1224872); further: nearly all actives have a fitted effect of over 50% in size; further: potency means the concentration at half of the fitted maximal effect
Procedure, shortened: as §1

[15] = qHTS RealTime-Glo MT Cell Viability Assay in HEK293 cells - 40 hour (AID 1224874); conditions: RealTime-Glo luminescence; max response: stronger effect = lower value; further: nearly all actives have a fitted effect of over 50% in size; further: potency means the concentration at half of the fitted maximal effect
Procedure, shortened: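 qHTS format; HEK293 cells with NanoLuc/prosubstrate reagent, 37 C/5% CO2 for 5 h pre-dosing; compounds 23 nL in DMSO; luminescence at each time point reflects viable cells.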

[16] = A CellTox Green Cytotoxicity Assay to monitor cytotoxicity in HEK293 cells - 24 hour (AID 1224875); further: nearly all actives have a fitted effect of over 45% in size
Procedure, shortened: as §2

[17] = A CellTox Green Cytotoxicity Assay to monitor cytotoxicity in HepG2 cells - 16 hour (AID 1224876); further: nearly all actives have a fitted effect of over 45% in size
Procedure, shortened: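 Continuous culture of HepG2 cells with a membrane-impermeant DNA dye; rising fluorescence marks dead cells. Compound exposure lasted up to 40 h at 37 C, with reads every 8 h from 0 h.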

[18] = qHTS RealTime-Glo MT Cell Viability Assay in HepG2 cells - 24 hour (AID 1224867); further: nearly all actives have a fitted effect of over 50% in size
Procedure, shortened: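 Tox21 10K library screened in qHTS format on HepG2 cells carrying RealTime-Glo reagents. Compounds were added after a 5 h preincubation, and the luminescent signal from continuous culture was measured repeatedly during 40 h treatment.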

[19] = qHTS assay to identify small molecule agonists of H2AX (AID 1224845; active means well fitted activation curve with a large enough effect in the signal ratio in the repeat runs, not every such curve was filed as active; the % refers to the signal ratio; further: potency means the concentration at half of the fitted maximal effect)
Procedure, shortened: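 Wild-type CHO-K1 cells, plated overnight, exposed 3hr at 37C to 15 concentrations (0.76% DMSO final). Lysed, then HTRF anti-pH2AX (S139) cryptate and anti-H2AX-d2 antibodies, 24 hr room temperature; 665/620 nm emission read.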

[20] = qHTS RealTime-Glo MT Cell Viability Assay in HepG2 cells - 8 hour (AID 1224873); further: nearly all actives have a fitted effect of over 55% in size
Procedure, shortened: as §3
On the % scale 0 is the no-effect control and ±100 the full control effect.

O=c1[nH]nnc2ccccc12
inactive: Potency [1] | Potency [2] | Potency [3] | Potency [4] | Potency [5] | Potency [6] | outcome [7] | Potency [8] | activity change, positive = activation [9] 5.04% and -0.708% | Potency [10] | outcome [11] | outcome [12] | Potency [13] | Potency [14] | max response [15] 2.18% and -25.5% | Potency [16] | Potency [17]

CSCCC=O
inactive: Potency [1] | Potency [2] | Potency [3] | Potency [4] | Potency [6] | outcome [7] | Potency [8] | activity change, positive = activation [9] 9.1% and 4.08% | outcome [18] | Potency [10] | outcome [11] | outcome [12] | Potency [13] | Potency [14] | Potency [16] | Potency [17]

C[C@H]1C[C@H]2[C@@H]3CCC4=CC(=O)C=C[C@]4(C)[C@@]3(F)[C@@H](O)C[C@]2(C)[C@@]1(O)C(=O)CO
inactive: Potency [1] | Potency [2] | Potency [3] | Potency [4] | Potency [6] | Potency [19] | Potency [8] | Potency [10] | outcome [11] | outcome [12] | Potency [13] | Potency [14] | max response [15] -12.6% and 0.279% | Potency [16] | Potency [17]

c1ccc2c(c1)ccc1ccccc12
inactive: Potency [1] | Potency [2] | Potency [3] | Potency [4] | Potency [6] | Potency [19] | outcome [7] | Potency [8] | activity change, positive = activation [9] -34.9% and -32.3% | outcome [18] | Potency [10] | outcome [11] | outcome [12] | Potency [14] | Potency [17]

CCCCN(CCCC)CCCC
inactive: Potency [1] | Potency [2] | Potency [3] | Potency [4] | Potency [5] | Potency [6] | outcome [7] | Potency [8] | outcome [18] | Potency [10] | outcome [11] | outcome [12] | Potency [13] | Potency [14] | outcome [20] | Potency [16] | Potency [17]

O=C(O)c1ccc(C(=O)O)cc1
inactive: Potency [1] | Potency [2] | Potency [3] | Potency [4] | Potency [5] | Potency [6] | outcome [7] | Potency [8] | outcome [18] | Potency [10] | outcome [11] | outcome [12] | Potency [13] | Potency [14] | outcome [20] | max response [15] -0.318% and 3.28% | Potency [16] | Potency [17]

O=C(O)CCCCCCCCCCC(=O)O
inactive: Potency [1] | Potency [3] | Potency [4] | Potency [5] | Potency [6] | outcome [7] | Potency [8] | outcome [18] | Potency [10] | outcome [11] | outcome [12] | Potency [13] | Potency [14] | max response [15] -3.15% and -61.6% | Potency [16] | Potency [17]
inactive and 1 nM (active): Potency [2]

CN(C)CCCN
inactive: Potency [1] | Potency [2] | Potency [3] | Potency [4] | Potency [5] | Potency [6] | outcome [7] | Potency [8] | activity change, positive = activation [9] 5.71% and 0.874% | Potency [10] | outcome [11] | outcome [12] | Potency [13] | Potency [14] | max response [15] -0.421% and -3.46% | Potency [16] | Potency [17]

CC(=O)Nc1ccccc1
inactive: Potency [1] | Potency [2] | Potency [3] | Potency [4] | Potency [5] | Potency [6] | outcome [7] | Potency [8] | outcome [18] | Potency [10] | outcome [11] | outcome [12] | Potency [13] | Potency [14] | outcome [20] | max response [15] 12.1% and 6.06% | Potency [16] | Potency [17]

CC1=C(C)S(=O)(=O)CCS1(=O)=O
inactive: Potency [1] | Potency [2] | Potency [4] | Potency [6] | outcome [7] | Potency [8] | activity change, positive = activation [9] 10.9% | outcome [18] | outcome [11] | outcome [12] | Potency [13] | Potency [14] | outcome [20] | Potency [16] | Potency [17]
active: Potency [3] 3.01 µM

c1c[nH]cn1
inactive: Potency [1] | Potency [4] | Potency [6] | outcome [7] | Potency [8] | outcome [18] | Potency [10] | outcome [11] | outcome [12] | Potency [13] | Potency [14] | outcome [20] | max response [15] 11.4% and 19.2% | Potency [16] | Potency [17]

O=C(O)c1cc(C(=O)O)cc(S(=O)(=O)O)c1
inactive: Potency [1] | Potency [4] | Potency [5] | Potency [6] | Potency [19] | outcome [7] | Potency [8] | outcome [18] | Potency [10] | outcome [11] | outcome [12] | Potency [13] | Potency [14] | outcome [20] | max response [15] -1.84% and 1.2% | Potency [16] | Potency [17]

C=C(C)C(=O)O[C@H]1C[C@@H]2CC[C@@]1(C)C2(C)C
inactive: Potency [5] | outcome [7] | Potency [8] | activity change, positive = activation [9] -82.3% and 8.09% | outcome [11] | outcome [12] | max response [15] 2.39% | Potency [16] | Potency [17]
13.6 µM (active) and inactive: Potency [4]
12.2 µM (active) and inactive: Potency [13]
active: Potency [15] 15.4 µM
2.24 µM (active) and inactive: Potency [19]
15.4 µM (active) and inactive: Potency [10] | Potency [14]
1.94 µM (active) and inactive: Potency [6]
